Measured values reported in paper PMC7862700, “An all-to-all approach to the identification of sequence-specific readers for epigenetic DNA modifications on cytosine”.

What was measured:
Assay in all cases: DAPPL (digital affinity profiling via proximity ligation, sequencing); 10 mM Tris-HCl pH 7.5, 50 mM NaCl, 1 mM DTT, 4% glycerol, room temperature, 30 min; GST-TFs on glutathione beads, 16-mer random dsDNA library, 0.1% formaldehyde crosslink after washing; high values mean tight binding
Settings in all cases: protein: recombinant; tags: N-terminal GST; dsDNA, one strand shown
[1] = molecular target: T1, GABPA (Homo sapiens, UniProt Q06546 1-454)
T1 sequence: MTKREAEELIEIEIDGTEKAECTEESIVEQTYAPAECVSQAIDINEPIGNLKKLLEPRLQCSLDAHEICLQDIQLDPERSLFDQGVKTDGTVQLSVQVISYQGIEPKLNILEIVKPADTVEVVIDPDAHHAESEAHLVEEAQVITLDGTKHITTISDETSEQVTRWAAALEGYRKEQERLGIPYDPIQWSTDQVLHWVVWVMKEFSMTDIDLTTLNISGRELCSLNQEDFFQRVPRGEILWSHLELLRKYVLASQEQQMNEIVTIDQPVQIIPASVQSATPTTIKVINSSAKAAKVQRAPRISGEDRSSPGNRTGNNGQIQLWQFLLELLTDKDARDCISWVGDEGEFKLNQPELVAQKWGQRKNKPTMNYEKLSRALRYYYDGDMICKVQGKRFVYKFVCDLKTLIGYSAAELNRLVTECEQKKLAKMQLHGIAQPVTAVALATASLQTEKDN
In short: (§1)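 In yeast, human transcription factors were expressed with a GST fusion, then pulled down on glutathione beads and given DNA barcodes. Pooled with a tag-only sample, they were exposed to 200 nmole of a 16-mer random double-stranded DNA library (Tris/NaCl/DTT/glycerol buffer, room temperature, 30 min), washed, crosslinked with 0.1% formaldehyde, proximity-ligated using BsaI/T4 ligase for 1 h at 37 °C, PCR-amplified and read on an Illumina NextSeq500. Each hexamer's frequency of reads for a factor, divided by the matching frequency for the tag-only sample, gives the binding signal.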

[2] = molecular target: T2, SPIC (Homo sapiens, UniProt Q8N5J4 1-248)
T2 sequence: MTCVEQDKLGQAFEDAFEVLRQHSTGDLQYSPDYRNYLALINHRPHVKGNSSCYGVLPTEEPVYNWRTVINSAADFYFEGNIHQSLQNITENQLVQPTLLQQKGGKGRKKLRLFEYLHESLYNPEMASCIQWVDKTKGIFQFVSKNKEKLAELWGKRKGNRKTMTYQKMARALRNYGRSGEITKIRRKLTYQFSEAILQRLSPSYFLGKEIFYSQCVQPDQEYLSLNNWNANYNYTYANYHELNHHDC
In short: as §1

[3] = molecular target: T3, ELK4 (Homo sapiens, UniProt P28324-2 1-405)
T3 sequence: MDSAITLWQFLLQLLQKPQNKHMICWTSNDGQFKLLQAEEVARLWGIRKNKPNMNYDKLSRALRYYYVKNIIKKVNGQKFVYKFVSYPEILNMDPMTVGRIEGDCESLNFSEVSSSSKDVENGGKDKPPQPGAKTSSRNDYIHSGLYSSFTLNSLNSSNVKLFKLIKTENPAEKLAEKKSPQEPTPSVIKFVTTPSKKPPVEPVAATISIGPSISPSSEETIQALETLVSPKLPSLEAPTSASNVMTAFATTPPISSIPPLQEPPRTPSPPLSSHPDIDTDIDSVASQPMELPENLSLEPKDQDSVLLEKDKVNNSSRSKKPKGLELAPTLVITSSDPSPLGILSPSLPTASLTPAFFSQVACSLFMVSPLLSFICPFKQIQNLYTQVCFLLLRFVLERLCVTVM
In short: as §1

[4] = molecular target: T4, ELF3 (Homo sapiens, UniProt P78545 1-371)
T4 sequence: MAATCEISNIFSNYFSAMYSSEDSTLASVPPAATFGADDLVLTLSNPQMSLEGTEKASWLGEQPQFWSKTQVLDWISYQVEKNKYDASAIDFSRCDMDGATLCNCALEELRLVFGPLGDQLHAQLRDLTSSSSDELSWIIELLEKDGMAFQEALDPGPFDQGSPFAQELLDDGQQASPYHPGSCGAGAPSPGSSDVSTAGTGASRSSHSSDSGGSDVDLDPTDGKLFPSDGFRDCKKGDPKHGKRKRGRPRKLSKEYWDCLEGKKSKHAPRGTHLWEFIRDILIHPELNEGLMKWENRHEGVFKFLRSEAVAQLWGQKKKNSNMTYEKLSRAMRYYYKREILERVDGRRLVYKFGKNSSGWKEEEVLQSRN
In short: as §1

[5] = molecular target: T5, ERG (Homo sapiens, UniProt P11308 1-479)
T5 sequence: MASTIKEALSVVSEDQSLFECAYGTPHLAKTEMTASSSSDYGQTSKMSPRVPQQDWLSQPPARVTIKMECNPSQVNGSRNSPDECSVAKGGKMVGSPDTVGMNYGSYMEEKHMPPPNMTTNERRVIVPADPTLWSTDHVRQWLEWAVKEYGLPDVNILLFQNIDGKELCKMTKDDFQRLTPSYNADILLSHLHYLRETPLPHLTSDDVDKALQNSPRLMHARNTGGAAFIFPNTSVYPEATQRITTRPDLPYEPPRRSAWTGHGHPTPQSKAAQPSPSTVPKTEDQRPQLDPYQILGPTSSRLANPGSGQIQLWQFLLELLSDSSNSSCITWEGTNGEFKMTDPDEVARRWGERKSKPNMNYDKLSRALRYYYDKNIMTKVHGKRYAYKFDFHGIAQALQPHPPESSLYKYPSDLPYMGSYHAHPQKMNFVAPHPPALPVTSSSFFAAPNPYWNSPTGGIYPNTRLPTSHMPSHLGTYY
In short: as §1

[6] = molecular target: SPI1 (Homo sapiens, UniProt P17947 1-270)
In short: as §1

[7] = molecular target: SPIB (Homo sapiens, UniProt Q01892 1-262)
In short: as §1

[8] = molecular target: T6, ELK3 (Homo sapiens, UniProt P41970 1-407)
T6 sequence: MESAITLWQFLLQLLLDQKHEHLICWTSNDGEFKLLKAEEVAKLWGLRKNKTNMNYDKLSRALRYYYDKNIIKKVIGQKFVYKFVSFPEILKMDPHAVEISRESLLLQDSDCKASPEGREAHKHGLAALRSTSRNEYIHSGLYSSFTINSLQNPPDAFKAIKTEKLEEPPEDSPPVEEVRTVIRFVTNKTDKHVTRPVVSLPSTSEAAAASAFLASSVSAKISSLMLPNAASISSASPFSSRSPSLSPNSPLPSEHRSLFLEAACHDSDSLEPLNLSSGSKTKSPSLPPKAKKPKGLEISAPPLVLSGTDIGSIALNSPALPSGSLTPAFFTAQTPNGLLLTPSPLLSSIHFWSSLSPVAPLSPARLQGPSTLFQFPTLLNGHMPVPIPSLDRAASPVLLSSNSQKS
In short: as §1

[9] = molecular target: T7, ETV2 (Homo sapiens, UniProt O00321 1-342)
T7 sequence: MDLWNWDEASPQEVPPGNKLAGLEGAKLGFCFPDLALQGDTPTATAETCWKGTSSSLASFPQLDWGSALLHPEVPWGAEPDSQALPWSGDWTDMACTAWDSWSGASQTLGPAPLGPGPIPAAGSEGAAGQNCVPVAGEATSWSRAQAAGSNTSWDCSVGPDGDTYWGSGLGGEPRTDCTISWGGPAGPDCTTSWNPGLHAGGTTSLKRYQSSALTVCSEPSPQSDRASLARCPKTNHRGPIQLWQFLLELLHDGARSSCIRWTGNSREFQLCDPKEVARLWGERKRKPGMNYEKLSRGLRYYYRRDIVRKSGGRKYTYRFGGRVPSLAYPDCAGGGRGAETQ
In short: as §1

[10] = molecular target: T8, ERF (Homo sapiens, UniProt P50548 1-548)
T8 sequence: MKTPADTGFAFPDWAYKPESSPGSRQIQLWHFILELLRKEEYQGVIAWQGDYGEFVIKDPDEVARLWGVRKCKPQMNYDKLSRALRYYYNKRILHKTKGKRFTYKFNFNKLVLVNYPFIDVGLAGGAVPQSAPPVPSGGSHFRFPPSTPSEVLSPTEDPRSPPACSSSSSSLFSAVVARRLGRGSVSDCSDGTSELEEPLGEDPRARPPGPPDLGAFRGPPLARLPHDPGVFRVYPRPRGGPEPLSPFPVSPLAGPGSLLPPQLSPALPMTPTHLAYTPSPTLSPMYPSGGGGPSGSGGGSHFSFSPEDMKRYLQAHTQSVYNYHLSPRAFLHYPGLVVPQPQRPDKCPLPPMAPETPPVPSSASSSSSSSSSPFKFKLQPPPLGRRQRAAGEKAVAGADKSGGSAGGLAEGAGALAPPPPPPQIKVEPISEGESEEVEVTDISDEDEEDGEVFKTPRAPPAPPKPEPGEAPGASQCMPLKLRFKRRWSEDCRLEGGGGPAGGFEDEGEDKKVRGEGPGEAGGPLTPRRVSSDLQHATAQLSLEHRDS
In short: as §1

[11] = molecular target: T9, ETS2 (Homo sapiens, UniProt P15036 1-469)
T9 sequence: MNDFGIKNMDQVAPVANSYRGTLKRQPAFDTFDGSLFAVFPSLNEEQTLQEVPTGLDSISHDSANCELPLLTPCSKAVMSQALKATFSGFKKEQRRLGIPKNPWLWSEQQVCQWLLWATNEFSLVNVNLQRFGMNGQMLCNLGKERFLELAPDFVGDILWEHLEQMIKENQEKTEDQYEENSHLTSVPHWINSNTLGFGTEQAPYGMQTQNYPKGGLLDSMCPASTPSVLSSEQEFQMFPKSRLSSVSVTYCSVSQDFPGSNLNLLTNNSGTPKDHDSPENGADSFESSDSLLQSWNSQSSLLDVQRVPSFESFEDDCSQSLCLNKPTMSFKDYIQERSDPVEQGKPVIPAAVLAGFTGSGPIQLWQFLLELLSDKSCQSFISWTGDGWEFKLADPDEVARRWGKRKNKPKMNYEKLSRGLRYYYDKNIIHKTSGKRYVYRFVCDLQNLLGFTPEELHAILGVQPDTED
In short: as §1

[12] = molecular target: T10, ETV7 (Homo sapiens, UniProt Q9Y603 1-341)
T10 sequence: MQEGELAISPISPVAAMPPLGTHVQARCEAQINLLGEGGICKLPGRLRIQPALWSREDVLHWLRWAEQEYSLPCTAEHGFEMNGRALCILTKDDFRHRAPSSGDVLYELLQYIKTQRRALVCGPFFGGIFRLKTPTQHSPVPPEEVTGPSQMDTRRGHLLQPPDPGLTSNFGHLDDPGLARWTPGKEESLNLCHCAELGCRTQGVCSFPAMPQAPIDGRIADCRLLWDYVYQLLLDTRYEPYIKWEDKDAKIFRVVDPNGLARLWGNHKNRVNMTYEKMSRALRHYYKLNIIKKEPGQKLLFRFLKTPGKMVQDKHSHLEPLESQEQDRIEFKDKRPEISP
In short: as §1

[13] = molecular target: ELF1 (Homo sapiens, UniProt P32519 1-619)
In short: as §1

[14] = molecular target: ETV1 (Homo sapiens, UniProt P50549 1-477)
In short: as §1

[15] = molecular target: T11, ETV3L (Homo sapiens, UniProt Q6ZN32 1-361)
T11 sequence: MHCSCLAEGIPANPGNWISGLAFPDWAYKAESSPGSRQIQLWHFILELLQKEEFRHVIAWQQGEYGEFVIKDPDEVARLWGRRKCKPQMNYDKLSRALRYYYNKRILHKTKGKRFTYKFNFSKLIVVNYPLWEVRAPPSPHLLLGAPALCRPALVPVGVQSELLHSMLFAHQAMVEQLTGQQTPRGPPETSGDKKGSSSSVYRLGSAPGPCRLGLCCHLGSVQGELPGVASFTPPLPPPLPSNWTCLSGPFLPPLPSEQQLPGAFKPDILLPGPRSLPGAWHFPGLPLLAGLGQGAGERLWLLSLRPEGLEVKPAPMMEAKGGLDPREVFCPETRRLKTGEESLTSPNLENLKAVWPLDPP
In short: as §1

[16] = molecular target: T12, SPDEF (Homo sapiens, UniProt O95238 1-335)
T12 sequence: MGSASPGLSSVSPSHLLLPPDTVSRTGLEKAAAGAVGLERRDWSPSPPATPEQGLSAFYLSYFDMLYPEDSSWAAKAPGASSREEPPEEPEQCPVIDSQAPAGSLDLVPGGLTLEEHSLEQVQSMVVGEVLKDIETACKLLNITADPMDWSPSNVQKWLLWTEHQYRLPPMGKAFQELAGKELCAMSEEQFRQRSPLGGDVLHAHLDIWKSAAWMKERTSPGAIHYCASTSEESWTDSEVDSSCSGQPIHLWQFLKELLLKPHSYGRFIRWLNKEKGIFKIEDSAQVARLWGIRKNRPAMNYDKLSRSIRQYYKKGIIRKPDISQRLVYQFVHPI
In short: as §1

[17] = molecular target: ETV6 (Homo sapiens, UniProt P41212 1-452)
In short: as §1

ETV1, sequence (P50549 whole entry): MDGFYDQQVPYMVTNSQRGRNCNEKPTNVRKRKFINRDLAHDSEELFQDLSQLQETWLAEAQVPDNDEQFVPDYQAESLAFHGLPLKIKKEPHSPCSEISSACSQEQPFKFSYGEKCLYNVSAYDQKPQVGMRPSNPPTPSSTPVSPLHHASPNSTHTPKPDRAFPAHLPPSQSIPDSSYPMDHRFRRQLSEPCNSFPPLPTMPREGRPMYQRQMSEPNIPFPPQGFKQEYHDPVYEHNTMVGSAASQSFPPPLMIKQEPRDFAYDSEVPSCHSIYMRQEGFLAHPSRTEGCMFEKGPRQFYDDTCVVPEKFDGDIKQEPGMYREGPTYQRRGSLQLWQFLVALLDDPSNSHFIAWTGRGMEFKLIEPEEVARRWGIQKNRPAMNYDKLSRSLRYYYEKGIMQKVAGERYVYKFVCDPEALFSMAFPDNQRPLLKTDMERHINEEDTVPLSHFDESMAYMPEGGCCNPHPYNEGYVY
ELF1, sequence (P32519 whole entry): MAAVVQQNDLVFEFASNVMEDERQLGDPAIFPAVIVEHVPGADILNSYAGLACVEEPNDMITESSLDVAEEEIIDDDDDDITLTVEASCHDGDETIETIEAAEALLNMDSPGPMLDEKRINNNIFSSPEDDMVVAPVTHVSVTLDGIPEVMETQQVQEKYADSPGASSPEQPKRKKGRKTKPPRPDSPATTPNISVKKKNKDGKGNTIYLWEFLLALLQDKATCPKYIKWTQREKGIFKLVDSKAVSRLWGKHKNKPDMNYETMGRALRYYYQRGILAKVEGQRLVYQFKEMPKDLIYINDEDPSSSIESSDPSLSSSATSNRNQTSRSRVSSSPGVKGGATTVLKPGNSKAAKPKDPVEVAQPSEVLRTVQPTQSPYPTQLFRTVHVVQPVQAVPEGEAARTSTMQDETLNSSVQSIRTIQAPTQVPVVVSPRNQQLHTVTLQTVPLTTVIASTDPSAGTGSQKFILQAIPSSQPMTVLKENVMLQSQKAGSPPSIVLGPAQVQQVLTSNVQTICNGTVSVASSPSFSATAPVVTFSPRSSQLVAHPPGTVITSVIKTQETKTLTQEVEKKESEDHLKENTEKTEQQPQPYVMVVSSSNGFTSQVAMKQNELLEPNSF
ETV6, sequence (P41212 whole entry): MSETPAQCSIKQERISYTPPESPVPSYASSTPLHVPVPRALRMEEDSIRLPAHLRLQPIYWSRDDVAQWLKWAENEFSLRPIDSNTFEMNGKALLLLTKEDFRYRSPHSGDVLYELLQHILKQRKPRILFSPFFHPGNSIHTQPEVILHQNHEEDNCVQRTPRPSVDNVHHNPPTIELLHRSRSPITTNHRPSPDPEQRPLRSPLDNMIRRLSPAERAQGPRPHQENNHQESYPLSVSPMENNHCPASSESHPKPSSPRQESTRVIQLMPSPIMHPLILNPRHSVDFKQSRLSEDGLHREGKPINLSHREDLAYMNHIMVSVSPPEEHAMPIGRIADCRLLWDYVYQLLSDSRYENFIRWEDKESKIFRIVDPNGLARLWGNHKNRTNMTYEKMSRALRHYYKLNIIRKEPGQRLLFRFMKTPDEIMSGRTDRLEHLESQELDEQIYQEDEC
SPIB, sequence (Q01892 whole entry): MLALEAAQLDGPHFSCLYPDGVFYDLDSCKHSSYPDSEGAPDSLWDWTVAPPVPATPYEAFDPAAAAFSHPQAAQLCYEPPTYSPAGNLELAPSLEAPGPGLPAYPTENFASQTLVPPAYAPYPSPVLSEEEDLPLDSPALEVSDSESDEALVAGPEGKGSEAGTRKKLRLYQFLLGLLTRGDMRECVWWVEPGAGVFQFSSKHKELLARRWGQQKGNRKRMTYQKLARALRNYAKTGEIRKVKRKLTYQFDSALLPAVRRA

ATAGTC
binding signal [1]: 1.01 fold enrichment (6-mer frequency, TF over GST control)
binding signal [2]: 1.1 fold enrichment (6-mer frequency, TF over GST control)
binding signal [3]: 1.04 fold enrichment (6-mer frequency, TF over GST control)
binding signal [4]: 1.07 fold enrichment (6-mer frequency, TF over GST control)

TGCAGG
binding signal [5]: 1.01 fold enrichment (6-mer frequency, TF over GST control)
binding signal [6]: 1.03 fold enrichment (6-mer frequency, TF over GST control)
binding signal [7]: 1.07 fold enrichment (6-mer frequency, TF over GST control)
binding signal [8]: 1.03 fold enrichment (6-mer frequency, TF over GST control)
binding signal [2]: 1.01 fold enrichment (6-mer frequency, TF over GST control)
binding signal [9]: 1.03 fold enrichment (6-mer frequency, TF over GST control)
binding signal [10]: 1.01 fold enrichment (6-mer frequency, TF over GST control)
binding signal [11]: 1.02 fold enrichment (6-mer frequency, TF over GST control)

AAGGCC
binding signal [2]: 1.06 fold enrichment (6-mer frequency, TF over GST control)
binding signal [12]: 1.01 fold enrichment (6-mer frequency, TF over GST control)

CACGGC
binding signal [13]: 1.04 fold enrichment (6-mer frequency, TF over GST control)
binding signal [6]: 1.01 fold enrichment (6-mer frequency, TF over GST control)
binding signal [2]: 1.03 fold enrichment (6-mer frequency, TF over GST control)
binding signal [14]: 1 fold enrichment (6-mer frequency, TF over GST control)
binding signal [15]: 1.07 fold enrichment (6-mer frequency, TF over GST control)
binding signal [16]: 1.03 fold enrichment (6-mer frequency, TF over GST control)
binding signal [17]: 1.05 fold enrichment (6-mer frequency, TF over GST control)
